From PubChem BioAssay AID1571 (National Center for Advancing Translational Sciences (NCATS), 2009)
Records with an inconclusive call do not appear. Active and inactive are the calls of the source. Calls come from the whole dose curve; as a rule, active = well fitted curve in the direction sought with a large enough effect; inconclusive = small, poorly fitted or top-dose-only effect, or effect the other way; inactive = flat fitted curve, though single readings scatter.

Test: Total Fluorescence Confirmation Counterscreen for Inhibitors of the Interaction of Thyroid Hormone Receptor and Steroid Receptor Coregulator 2, Fluorescein Fluoroprobe
Settings: TRbeta/SRC2-fluorescein mix, total fluorescence interference; series mostly up to 92.2 µM; total fluorescence change, positive = fluorescent: at the top concentration
From the text: NIH Molecular Libraries Probe Production Network [MLPCN] NIH Chemical Genomics Center [NCGC] MLPCN Grant: DK058080 Assay Provider: R. Kip Guy, St. Jude Children's Research Hospital NCGC Assay Overview: Thyroid receptor (TR) regulates many homeostatic processes including basal metabolism, cardiovascular function, body weight, and lipid trafficking. TR modulators are potential therapeutics for obesity and hyperlipidemias but current thyroid analogs have undesirable side effects, particularly cardiac stimulation. To identify inhibitors that specifically prevent the interaction of TR with the steroid receptor coregulator 2 (SRC2), a fluorescence polarization assay was screened (Arnold et al., 2006). This assay detects interaction of the ligand-binding domain of human TRbeta with a fluorescein labeled SRC2 peptide, corresponding to a 20 amino acid region of the nuclear receptor interaction domain. Total fluorescence (555 nm excitation and 632 nm emission) was measured to identify potential fluorescent and light absorbing compounds. Such compounds may be artifacts that interfere with the fluorescence polarization assay. This assay is a confirmation assay for AID 1479. Arnold, L. A.; Estebanez-Perpina, E.; Togashi, M.; Shelat, A.; Ocasio, C. A.; McReynolds, A. C.; Nguyen, P.; Baxter, J. D.; Fletterick, R. J.; Webb, P.; Guy, R. K. A high-throughput screening method to identify small molecule inhibitors of thyroid hormone receptor coactivator binding. Sci STKE 2006, p 13.
NCGC Assay Protocol Summary: For screening, 5 uL/well 0.6 uM TRbeta and 20 nM SRC2 Fluorescein in protein buffer (20mM Tris hydrochloride, 100mM NaCl, 10% glycerol, 1mM EDTA, 0.01% NP-40, 1mM DTT, 1uM T3 and 5% DMSO) was dispensed into black solid 1536-well plates (Grenier) using a solenoid-based dispenser. Following transfer of 23 nL compound or DMSO vehicle by a pin tool, the plates were centrifuged 15 s at 1000 RPM and incubated 5 hr at ambient temperature. The plates were read by an Envision (Perkin Elmer) to detect fluorescence polarization of SRC2 Fluorescein (480 nm excitation and 535 nm emission). Data were normalized to unbound (all components except TRbeta) and bound SRC2 Fluorescein controls. Total fluorescence (TF) was calculated as follows: TF = S + 2P where S and P are fluorescence readings in the parallel and perpendicular channels, respectively. In this assay, we provide % activity data for each concentration as well as potencies for the active compounds.

Structure (SMILES) | total fluorescence change, positive = fluorescent | outcome
Cc1[nH]n(-c2ccccc2)c(=O)c1C(c1ccc([N+](=O)[O-])cc1)c1c(C)[nH]n(-c2ccccc2)c1=O | 6.9% (inactive) | –
CN1CC[C@@]2(C)c3cc(O)ccc3N(C)C2O1 (stereo not given in full) | 9.37% [at 184 µM] (inactive) | –
CCn1nc(-c2cccs2)nc2c(=O)n(C)c(=O)nc1-2 | 2.13% (inactive) | –
O=C(O)CC1OCC=C2CN3CCC45C6=CC(=O)C(=O)C([N+](=O)[O-])=C6NC4C1C2CC35 (stereo not given) | – | inactive
COP(=S)(OC)Oc1ccc([N+](=O)[O-])cc1 | 12.5% [at 184 µM] (inactive) | –
